Reference: PubChem BioAssay (NCATS)
“And” between values parts separate entries of the source, which are not always exact repeats. Equal entries are not always repeated. Values without a mark were called inactive. Records with an inconclusive call do not appear. A call without a number means that no potency is given here. The source made the active and inactive calls. Unless noted, calls follow the shape of the dose curve; as a rule, active = well fitted curve in the direction sought with a large enough effect; inconclusive = small, poorly fitted or top-dose-only effect, or another doubt; inactive = no such curve, though single readings can be large; an effect the other way counts as inactive or inconclusive.

Assays:
[1] = target: Mitogen-activated protein kinase 10 (Mus musculus) (UniProt Q61831); assay: JNK3 AlphaScreen Assay (AID 530; active = well fitted curve in either direction with a large enough effect, not every such curve was filed as active;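 also: kinase came from lysate of stimulated human HepG2 cells; signal reports phosphorylation of biotinylated GST-cJun 1-79 at Ser73 with 10 µM ATP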)
Outline: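 Biotinylated GST-cJun(1-79) served as substrate for JNK3 in HepG2 lysates stimulated with IL-1beta and TNF-alpha. ATP was 10 uM final, pH 7.6. Ser73 phosphorylation was quantified by AlphaScreen (680 nm excitation).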

[2] = Cell Viability - NIH 3T3 (AID 541); details: NIH 3T3 cell viability, qHTS; activity change, negative = cytotoxicity: at 92.2 µM (top of the series);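 also: cells exposed to compound for 40 hours; nearly all actives have a fitted effect of over 25% in size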; also: potency is read from the fitted curve at half-maximal effect
Outline: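 qHTS format; 40 hr compound exposure, 37 °C; CellTiter-Glo luminescence (cellular ATP) read-out after 20 min at RT. Decrease in ATP = cytotoxicity; AC50 from standard Hill fit.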

[3] = Cell Viability - Mesenchymal (AID 546);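 also: cells exposed to compound for 40 hours before reading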
Outline: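 In this qHTS cytotoxicity format, glomerulus-derived human mesenchymal kidney cells received compound for 40 hr, then luciferase-based ATP quantitation. Concentration-response data were fitted with the Hill equation.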

[4] = Cellular Toxicity (caspase-3) MRC-5 (AID 659)
Outline: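 Apoptosis readout in MRC-5 cells: luciferase light generated after caspase 3/7 cleaves a peptide-aminoluciferin substrate, measured post 16 hr compound incubation at 37 °C.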

[5] = target: Cytochrome P450 3A4 (Homo sapiens) (UniProt P08684); assay: qHTS Assay for Inhibitors and Substrates of Cytochrome P450 3A4 (AID 884); also: nearly all actives have a fitted effect of over 50% in size
Cytochrome P450 3A4 (Homo sapiens), sequence (P08684 whole entry, looked up): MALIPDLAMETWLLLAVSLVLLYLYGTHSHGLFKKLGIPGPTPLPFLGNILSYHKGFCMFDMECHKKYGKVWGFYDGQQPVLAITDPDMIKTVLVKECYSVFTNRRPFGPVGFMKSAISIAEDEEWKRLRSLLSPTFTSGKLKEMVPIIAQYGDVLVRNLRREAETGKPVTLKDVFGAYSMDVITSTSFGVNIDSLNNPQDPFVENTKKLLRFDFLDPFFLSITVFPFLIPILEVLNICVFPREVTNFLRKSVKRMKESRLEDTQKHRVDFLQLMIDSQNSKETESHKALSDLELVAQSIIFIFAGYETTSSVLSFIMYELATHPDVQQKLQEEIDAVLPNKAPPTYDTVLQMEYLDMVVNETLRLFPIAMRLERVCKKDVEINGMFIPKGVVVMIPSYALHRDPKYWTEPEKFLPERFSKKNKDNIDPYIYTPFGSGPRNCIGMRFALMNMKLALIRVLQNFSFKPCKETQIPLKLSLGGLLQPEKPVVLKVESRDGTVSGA
Outline: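 Luminescent readout of luciferin produced by CYP3A4 (20 nM) dealkylation of Luciferin-PPXE, 25 uM (its KM). NADPH-driven reaction ran 60 min at RT after 10 min compound preincubation; data scaled to 57 uM ketoconazole as 100% inhibition.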

[6] = MultiTox-Fluor Cytotoxicity Assay - LYMP1-002 - Live Cells (AID 955)
Outline: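 LYMP1-002 lymphoblastoid cells; 2500 cells/well; 16 hr compound exposure, 37 C; MultiTox-Fluor reagent 60 min RT; live-cell fluorescence Ex/Em=405/510; qHTS concentration-response, Hill-equation AC50; tetraoctylammonium bromide positive control.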

[7] = MultiTox-Fluor Cytotoxicity Assay - LYMP1-002 - Dead Cells (AID 960); also: nearly all actives have a fitted effect of over 60% in size
Outline: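 Readout: fluorescence at 485/520 from cell-impermeant bis-AAF-R110 cleaved by proteases leaking from damaged cells. LYMP1-002 lymphoblastoid line, 16 hr compound treatment at 37 C, concentration-response in qHTS format; Hill-equation AC50 values.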

[8] = Cell Viability - LYMP2-003 (AID 965);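 also: cells exposed to compounds for 24 h before reading; nearly all actives have a fitted effect of over 50% in size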
Outline: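 Human lymphoblastoid LYMP2-003 cells, 2500/well, exposed to compounds for 24 h at 37 C in complete medium. Viability read as intracellular ATP by CellTiter-Glo luminescence; AC50 from Hill-equation fits of qHTS concentration-response data.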

[9] = Cell Viability - LYMP2-017 (AID 972); also: nearly all actives have a fitted effect of over 55% in size
Outline: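 Luminescent ATP read-out (CellTiter-Glo, 30 min RT) reports viable cell number. Cells: human lymphoblastoid line, 2500 per well, 5 hr preincubation, 24 hr compound exposure at 37 C. AC50 is derived from qHTS concentration-response data using the standard Hill model.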

[10] = Cell Viability - LYMP2-021 (AID 974);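 also: compound exposure lasts 24 hours at 37 °C; nearly all actives have a fitted effect of over 55% in size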
Outline: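 ATP luminescence (CellTiter-Glo, 30 min RT) after 24 h compound exposure at 37 C; 2500 human lymphoblastoid cells/well, 5 h settle beforehand. Cytotoxicity = concentration-dependent ATP drop, AC50 by Hill fit.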

[11] = Cell Viability - LYMP2-016 (AID 984); also: nearly all actives have a fitted effect of over 55% in size
Outline: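 Human lymphoblastoid LYMP2-016 cells, 2500 per well, treated with compounds for 24 h at 37 C. Viability read as intracellular ATP by CellTiter-Glo luminescence after 30 min at room temperature; AC50 from Hill fits of concentration-response.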

[12] = Cell Viability - LYMP1-002 - Assay at 24 hr (AID 993)
Outline: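 CellTiter-Glo luminescence (intracellular ATP) after 24 h compound exposure, 37 C, in LYMP1-002 human lymphoblastoid cells; decreased ATP taken as cytotoxicity. AC50 from standard Hill fit of concentration-response curves.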

[13] = target: Vitamin D3 receptor (Homo sapiens) (UniProt P11473); assay: qHTS assay for small molecule agonists of vitamin D receptor signaling (AID 588543; calls by dose curve)
Vitamin D3 receptor (Homo sapiens), sequence (P11473 whole entry, looked up): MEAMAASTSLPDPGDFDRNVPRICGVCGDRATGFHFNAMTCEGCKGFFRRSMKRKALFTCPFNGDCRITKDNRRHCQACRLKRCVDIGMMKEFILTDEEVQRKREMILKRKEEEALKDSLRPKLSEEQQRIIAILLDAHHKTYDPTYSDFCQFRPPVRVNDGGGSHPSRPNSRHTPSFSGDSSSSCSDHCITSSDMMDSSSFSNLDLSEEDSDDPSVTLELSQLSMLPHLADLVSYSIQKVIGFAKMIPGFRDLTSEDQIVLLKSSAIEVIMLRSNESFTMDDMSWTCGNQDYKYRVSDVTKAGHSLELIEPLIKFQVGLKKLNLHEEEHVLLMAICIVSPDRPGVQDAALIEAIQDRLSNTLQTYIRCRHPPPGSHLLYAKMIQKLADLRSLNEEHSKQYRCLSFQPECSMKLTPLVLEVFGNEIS
Outline: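 VDR-UAS-bla HEK293T cells, 2000/well, 2% charcoal-stripped FBS; compound titration 16 h at 37 C; CCF4 beta-lactamase ratio read. Normalized to 50 nM 1-alpha,25-dihydroxyvitamin D3 (100%) and DMSO; Hill fit gives EC50, efficacy.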

[14] = qHTS assay for small molecule disruptors of the mitochondrial membrane potential - 5 hr assay (AID 651755; calls by dose curve; also: nearly all actives have a fitted effect of over 40% in size; also: potency is read from the fitted curve at half-maximal effect)
Outline: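 Seed HepG2 overnight, add compound, incubate 5 hr at 37C and 5% CO2, stain 30 min with Mito-MPS, then measure monomer (490/535 nm) and aggregate (540/590 nm) fluorescence.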

[15] = target: Tumor necrosis factor (Homo sapiens) (UniProt P01375); assay: qHTS assay to identify small molecules that stimulate Tumor Necrosis Factor-alpha (TNF-alpha) secretion (AID 651757; active = well fitted curve in the direction sought with a large enough effect in the signal ratio; the % refers to the signal ratio)
Tumor necrosis factor (Homo sapiens), sequence (P01375 whole entry, looked up): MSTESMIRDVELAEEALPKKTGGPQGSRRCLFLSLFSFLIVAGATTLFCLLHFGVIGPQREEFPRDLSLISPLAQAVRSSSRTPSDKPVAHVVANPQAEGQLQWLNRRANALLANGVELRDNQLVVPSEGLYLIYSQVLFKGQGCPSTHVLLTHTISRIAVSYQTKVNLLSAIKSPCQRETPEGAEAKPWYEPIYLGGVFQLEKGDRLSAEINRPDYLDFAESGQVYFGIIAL
Outline: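 THP-1 cells, 3000/well; compound 17 hrs, 37 C; add cryptate/XL665 anti-TNF-alpha antibody pair; 3 hr RT; TR-FRET (HTRF) read of secreted TNF-alpha. Quantitative HTS format.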

[16] = target: Nuclear receptor ROR-gamma (Homo sapiens) (UniProt P51449); assay: qHTS assay for small molecule antagonists of the retinoid-related orphan receptor gamma (ROR-gamma) signaling pathway (AID 651802); also: nearly all actives have a fitted effect of over 60% in size; also: potency is read from the fitted curve at half-maximal effect
Nuclear receptor ROR-gamma (Homo sapiens), sequence (P51449 whole entry, looked up): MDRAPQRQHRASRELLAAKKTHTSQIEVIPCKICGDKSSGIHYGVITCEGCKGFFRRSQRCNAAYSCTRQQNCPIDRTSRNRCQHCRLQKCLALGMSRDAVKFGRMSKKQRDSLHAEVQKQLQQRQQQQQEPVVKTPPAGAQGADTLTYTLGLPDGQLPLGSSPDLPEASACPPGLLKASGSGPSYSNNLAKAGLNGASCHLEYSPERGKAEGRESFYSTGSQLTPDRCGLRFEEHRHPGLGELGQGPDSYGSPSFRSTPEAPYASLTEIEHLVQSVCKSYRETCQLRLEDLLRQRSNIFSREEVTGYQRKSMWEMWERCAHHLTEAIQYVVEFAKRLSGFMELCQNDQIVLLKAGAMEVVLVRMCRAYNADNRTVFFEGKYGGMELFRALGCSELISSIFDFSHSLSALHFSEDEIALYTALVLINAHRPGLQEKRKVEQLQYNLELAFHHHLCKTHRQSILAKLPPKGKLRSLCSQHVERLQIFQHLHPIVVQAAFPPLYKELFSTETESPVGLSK
Outline: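 Luciferase read-out: ONE-Glo luminescence after 30 min at room temperature, following 16hr doxycycline induction at 37C, 5% CO2 of CHO cells with TET-inducible ROR and RORE-LUC reporter; decreased luminescence = reduced reporter activity.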

[17] = target: Nuclear receptor subfamily 1 group I member 2 (Rattus norvegicus) (UniProt Q9R1A7); assay: qHTS assay for small molecule activators of the rat pregnane X receptor (rPXR) signaling pathway (AID 651751; call rule not given here); details: rPXR reporter cells, luciferase (One-Glo), 24 h
Nuclear receptor subfamily 1 group I member 2 (Rattus norvegicus), sequence (Q9R1A7 whole entry, looked up): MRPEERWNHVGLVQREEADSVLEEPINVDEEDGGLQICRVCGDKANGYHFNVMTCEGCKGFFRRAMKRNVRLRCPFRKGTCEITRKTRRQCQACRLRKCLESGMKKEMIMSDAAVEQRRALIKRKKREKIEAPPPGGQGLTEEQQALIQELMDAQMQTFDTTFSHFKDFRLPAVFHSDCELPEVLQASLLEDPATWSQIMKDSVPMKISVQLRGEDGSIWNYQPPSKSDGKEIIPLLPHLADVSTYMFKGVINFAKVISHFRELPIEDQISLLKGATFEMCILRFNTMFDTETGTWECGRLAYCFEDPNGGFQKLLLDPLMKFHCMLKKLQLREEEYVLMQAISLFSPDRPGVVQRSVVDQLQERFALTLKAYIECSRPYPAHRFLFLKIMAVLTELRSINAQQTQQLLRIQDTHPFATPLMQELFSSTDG

[18] = qHTS assay for small molecule activators of the human pregnane X receptor (PXR) signaling pathway (AID 720659; call rule not given here)
[19] = Cellular Toxicity (caspase-3) Hek293 (AID 664); details: HEK293 caspase-3 activation, DMSO = 0%, 100 µM tamoxifen = 100%; at 92.2 µM (top of the series);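 also: cells exposed to compound for 16 h at 37 °C before readout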
Outline: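 Luminescent Caspase-Glo 3/7 readout (aminoluciferin release) in HEK293 cells after 16 h compound treatment, 37 °C. Normalization: DMSO = basal, 100 uM tamoxifen = 100% stimulation. Concentration-response fitted with standard Hill equation for AC50.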

[20] = qHTS assay for small molecule agonists of the antioxidant response element (ARE) signaling pathway measured by Nrf2-dependant transcriptional activity - cell viability counter screen (AID 720653; active = well fitted curve in the direction sought with a large enough effect in the repeat runs; an effect the other way counts as inactive or inconclusive); details: ARE-bla HepG2 viability, CellTiter-Glo ATP luminescence, 16 h; active compounds read low
Outline: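 ARE-bla HepG2 cells (2,000/well) rested 5 hrs at 37C/5% CO2, then exposed to compounds in DMSO for 16 hrs. Viability was read in the same wells as intracellular ATP by luminescence, 30 min at room temperature after reagent addition.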

Structure (SMILES) | Potency [1] | Potency [2] | Potency [3] | outcome [4] | Potency [5] | outcome [6] | Potency [7] | Potency [8] | Potency [9] | Potency [10] | Potency [11] | Potency [12] | outcome [13] | Potency [14] | outcome [15] | Potency [16] | max response [17] | outcome [18] | caspase-3 activation [19] | max response [20]
CC(C)OC(=O)Cc1ccccc1 | inactive | inactive | inactive | inactive | inactive | inactive | inactive | inactive | inactive | inactive | inactive | inactive | inactive | inactive | inactive | inactive | 1.04% | inactive | – | –
O=C(O)c1cc(Cl)ccc1Cl | inactive | inactive | inactive | inactive | inactive | inactive | inactive | inactive | inactive | inactive | – | – | inactive | inactive | inactive | inactive | -1.07% | inactive | -1.49% | -0.443%
CCCN(CCC)c1c([N+](=O)[O-])cc(C(F)(F)F)cc1[N+](=O)[O-] | – | inactive | inactive | inactive | – | inactive | inactive | inactive | inactive | inactive | – | inactive | inactive | inactive | inactive | inactive | – | – | 3.06% | -5.66% and -9.4%
Cc1cccc(C)c1N | inactive | inactive | inactive | inactive | inactive | inactive | inactive | – | inactive | inactive | inactive | inactive | – | inactive | inactive | inactive | 0.51% | inactive | 0.142% | 4.9%
CN(C)C(=O)Cl | inactive | inactive | inactive | inactive | inactive | inactive | – | inactive | inactive | – | inactive | inactive | inactive | inactive | inactive | inactive | -2.26% | inactive | – | -21%
Clc1cccc(Cl)c1Cl | – | inactive | inactive | inactive | inactive | inactive | inactive | inactive | – | – | inactive | inactive | inactive | inactive | inactive | inactive | -2.59% and 0.772% | inactive | -0.313% | -3.73% and 1.34%
Nc1ccc([N+](=O)[O-])cc1[N+](=O)[O-] | inactive | 10 µM (active) | inactive | inactive | inactive | inactive | inactive | inactive | inactive | inactive | inactive | inactive | inactive | 33.5 µM (active) | inactive | 0.944 µM (active) | – | inactive | -0.459% | –
